Results published in PubChem BioAssay (Tox21).
Values joined by “and” are separate entries in the source; they are usually repeats but may differ in a detail not shown here. Equal values may be shown once. Inconclusive results are not listed. Where a call stands in place of a potency, no number is given. A structure can be active in one record and inactive in another. Active and inactive are the calls of the source. Unless noted, the call rests on the fitted dose curve; in most records, active means well fitted curve in the direction sought with a large enough effect in the repeat runs; inconclusive means weak or mixed curves; inactive means no such curve, though single readings can be large; an effect the other way counts as inactive or inconclusive.

What was measured:
[1] = qHTS assay to identify small molecule antagonists of the constitutive androstane receptor (CAR) signaling pathway - cell viability counter screen (AID 1224837); further: nearly all actives have a fitted effect of over 45% in size
Outline: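 Read-out: CellTiter-Fluor fluorescence after 23 hr at 37 C/5% CO2. Cells: HepG2 double-stable for hCAR and CYP2B6-2.2kb. Compounds tested at 15 concentrations in the presence of CITCO, final concentration 50 nM.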

[2] = biological target: Nuclear receptor subfamily 1 group I member 3 (Homo sapiens) (UniProt Q14994); test: qHTS assay to identify small molecule antagonists of the constitutive androstane receptor (CAR) signaling pathway (AID 1224838);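 further: HepG2 cells stably expressing hCAR with CYP2B6 luciferase reporter stimulated by CITCO; nearly all actives have a fitted effect of over 40% in size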; further: potency means the concentration at half of the fitted maximal effect
Outline: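 Read-out: ONE-Glo luciferase luminescence after 30 min at room temperature. HepG2-CYP2B6-hCAR double-stable cells, compounds in 15-point titration plus 50 nM CITCO final, 24 h at 37 C/5% CO2.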

[3] = biological target: Nuclear receptor subfamily 1 group I member 3 (Homo sapiens) (UniProt Q14994); test: qHTS assay to identify small molecule agonists of the constitutive androstane receptor (CAR) signaling pathway (AID 1224839); further: nearly all actives have a fitted effect of over 15% in size; further: potency means the concentration at half of the fitted maximal effect;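 on activation: HepG2 cells stably carrying human CAR and a CYP2B6 luciferase reporter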
Outline: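 Luminescence read-out (ONE-Glo, 30 min, room temperature) from double-stable HepG2-CYP2B6-hCAR cells exposed 24 h to 15-point compound series in presence of 0.75 uM PK11195 final.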

[4] = qHTS assay to identify small molecule antagonists of the estrogen related receptor signaling pathway with the pleiotropic PPARgamma coactivator (PGC) from Tox21 10K library - cell viability counter screen (AID 1224840; active means well fitted cell-killing curve with a large enough effect in the repeat runs, not every such curve was filed as active; further: nearly all actives have a fitted effect of over 40% in size)
Outline: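 Fluorescence read-out of CellTiter-Fluor viability reagent, added after cells had been exposed to compound in DMSO for 17.5 h at 37 C; 30 min development at 37 C/5% CO2. Cells: PGC/ERR line, 2,000/well.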

[5] = biological target: Thyrotropin receptor (Homo sapiens) (UniProt P16473); test: qHTS assay to identify small molecule agonists of the thyroid stimulating hormone receptor (TSHR) signaling pathway (AID 1224843; calls by dose curve; further: nearly all actives have a fitted effect of over 45% in size; further: potency means the concentration at half of the fitted maximal effect)
Outline: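 Agonist-mode screen: TSHR HEK293 cells received test chemicals for half an hour at room temperature, then HTRF cAMP detection reagents for one hour prior to fluorescence measurement. Each chemical ran as a 15-concentration series, triplicated.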

[6] = qHTS assay to identify small molecule agonists of the hypoxia (HIF-1) signaling pathway - cell viability counter screen (AID 1224844; calls by dose curve; further: nearly all actives have a fitted effect of over 50% in size)
Outline: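 CellTiter-Glo luminescence read-out, 30 min RT, taken in the same wells as the beta-lactamase HRE reporter assay; HRE-bla ME-180 cells, 0.5% dialyzed FBS, 17 hr compound treatment at 37C, 5% CO2.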

[7] = qHTS assay to identify small molecule agonists of H2AX (AID 1224845; active means well fitted activation curve with a large enough effect in the signal ratio in the repeat runs, not every such curve was filed as active; the % refers to the signal ratio)
Outline: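 Wild-type CHO-K1 cells, plated overnight, exposed 3hr at 37C to 15 concentrations (0.76% DMSO final). Lysed, then HTRF anti-pH2AX (S139) cryptate and anti-H2AX-d2 antibodies, 24 hr room temperature; 665/620 nm emission read.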

[8] = qHTS assay to identify small molecule agonists of H2AX - cell viability counter screen (AID 1224847; calls by dose curve; further: top concentration of the series differs between compounds; nearly all actives have a fitted effect of over 30% in size)
Outline: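 CHO-K1 wt, 1000 cells/well, o/n 37C; cpds 15 conc, 3 h 37C, 0.76% DMSO; CellTiter-Glo, 30 min RT, luminescence.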

[9] = qHTS RealTime-Glo MT Cell Viability Assay in HepG2 cells - 24 hour (AID 1224867); further: nearly all actives have a fitted effect of over 50% in size
Outline: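 qHTS, HepG2, 600 cells/well, RealTime-Glo (NanoLuc + prosubstrate) added with cells; 5 h preincubation; DMSO compound addition; 37 C; luminescence at 0/8/16/24/32/40 h.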

[10] = qHTS RealTime-Glo MT Cell Viability Assay in HEK293 cells - 32 hour (AID 1224868); further: top concentration of the series differs between compounds; nearly all actives have a fitted effect of over 50% in size
Outline: (§1)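 Assay medium contained NanoLuc luciferase plus cell-permeant prosubstrate, added with HEK293 cells at 600 cells/well. After 5 h at 37 C/5% CO2 compounds were added; plates stayed at 37 C for 40 h with serial luminescence reads.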

[11] = A CellTox Green Cytotoxicity Assay to monitor cytotoxicity in HEK293 cells - 0 hour (AID 1224869); further: nearly all actives have a fitted effect of over 50% in size
Outline: (§2)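 Read-out: fluorescence of a cell-impermeant cyanine dye staining DNA of dead cells, proportional to cytotoxicity. HEK293, 600 cells/well with reagent, compound (23 nL DMSO) added after 5 h; reads at 0, 8, 16, 24, 32, 40 h.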

[12] = qHTS RealTime-Glo MT Cell Viability Assay in HepG2 cells - 40 hour (AID 1224870); further: nearly all actives have a fitted effect of over 50% in size
Outline: (§3)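 HepG2 cells (600/well) mixed with RealTime-Glo MT reagent, settled 5 h at 37 C/5% CO2 before compound addition. Nonlytic NanoLuc luminescence from viable-cell prosubstrate reduction read repeatedly during 40 h treatment at 37 C.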

[13] = A CellTox Green Cytotoxicity Assay to monitor cytotoxicity in HEK293 cells - 40 hour (AID 1224871); further: nearly all actives have a fitted effect of over 45% in size
Outline: as §2

[14] = qHTS RealTime-Glo MT Cell Viability Assay in HEK293 cells - 16 hour (AID 1224872)
Outline: as §1

[15] = qHTS RealTime-Glo MT Cell Viability Assay in HepG2 cells - 8 hour (AID 1224873); further: nearly all actives have a fitted effect of over 55% in size
Outline: as §3

[16] = A CellTox Green Cytotoxicity Assay to monitor cytotoxicity in HEK293 cells - 24 hour (AID 1224875); further: nearly all actives have a fitted effect of over 45% in size
Outline: as §2

[17] = A CellTox Green Cytotoxicity Assay to monitor cytotoxicity in HepG2 cells - 16 hour (AID 1224876); further: nearly all actives have a fitted effect of over 45% in size
Outline: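 HepG2, 600 cells/well premixed w/ CellTox Green; 5 h settle, 37 C/5% CO2; pintool cpd add (DMSO); 37 C, 40 h; fluorescence read at 0, 8, 16, 24, 32, 40 h.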

[18] = qHTS assay to identify small molecule agonists of the hypoxia (HIF-1) signaling pathway (AID 1224846; active means well fitted activation curve with a large enough effect in the signal ratio in the repeat runs, not every such curve was filed as active; the % refers to the signal ratio)
Outline: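 Beta-lactamase FRET read-out (CCF4-AM substrate) from ME-180 cells carrying an HRE-driven bla reporter, after 17 hrs compound exposure at 37C/5% CO2. Cells were seeded at 2,000 per well in 0.5% dialyzed FBS medium and preincubated 5 hrs.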

[19] = qHTS assay to identify small molecule agonists of the estrogen related receptor (ERR) signaling pathway from Tox21 library (AID 1224849; calls by dose curve; further: nearly all actives have a fitted effect of over 15% in size); details: ERR reporter cell line, ONE-Glo luciferase, 18 h; at 92.4 µM (top of the series)
Outline: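 Luminescence readout (ONE-Glo, 30 min RT) after 18 h compound exposure at 37 C of NTP-supplied ERR reporter cells; cells were plated 6 h before compound addition by pin tool.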

[20] = qHTS RealTime-Glo MT Cell Viability Assay in HEK293 cells - 40 hour (AID 1224874); details: RealTime-Glo luminescence; max response: stronger effect = lower value; further: nearly all actives have a fitted effect of over 50% in size
Outline: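 Luminescence readout at each listed time point; HEK293, 600 cells/well, RealTime-Glo MT reagent added with cells; compounds pinned (23 nL in DMSO) after 5 h at 37 C; continuous culture at 37 C.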

Sequence of Thyrotropin receptor (Homo sapiens) (P16473 whole entry, looked up): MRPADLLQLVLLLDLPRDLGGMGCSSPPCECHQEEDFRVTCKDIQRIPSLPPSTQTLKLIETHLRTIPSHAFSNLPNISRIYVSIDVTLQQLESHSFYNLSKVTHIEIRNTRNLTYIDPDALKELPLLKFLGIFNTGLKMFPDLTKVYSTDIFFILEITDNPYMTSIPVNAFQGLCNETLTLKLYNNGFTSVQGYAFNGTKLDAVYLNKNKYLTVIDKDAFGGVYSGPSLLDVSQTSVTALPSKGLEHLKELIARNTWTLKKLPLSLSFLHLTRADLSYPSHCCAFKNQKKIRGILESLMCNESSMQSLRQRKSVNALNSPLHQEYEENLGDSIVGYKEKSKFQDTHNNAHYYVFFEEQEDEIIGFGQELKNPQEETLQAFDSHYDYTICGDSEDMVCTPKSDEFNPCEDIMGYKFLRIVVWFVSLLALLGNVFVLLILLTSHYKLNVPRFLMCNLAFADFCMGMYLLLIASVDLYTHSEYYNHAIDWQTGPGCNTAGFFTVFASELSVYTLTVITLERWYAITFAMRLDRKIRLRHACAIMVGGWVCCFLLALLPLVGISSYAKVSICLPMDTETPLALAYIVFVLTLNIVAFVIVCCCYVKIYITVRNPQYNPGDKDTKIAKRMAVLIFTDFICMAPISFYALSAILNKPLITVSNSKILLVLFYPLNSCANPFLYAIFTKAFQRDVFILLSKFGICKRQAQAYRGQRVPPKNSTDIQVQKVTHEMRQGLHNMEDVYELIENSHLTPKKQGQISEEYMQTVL
Sequence of Nuclear receptor subfamily 1 group I member 3 (Homo sapiens) (Q14994 whole entry, looked up): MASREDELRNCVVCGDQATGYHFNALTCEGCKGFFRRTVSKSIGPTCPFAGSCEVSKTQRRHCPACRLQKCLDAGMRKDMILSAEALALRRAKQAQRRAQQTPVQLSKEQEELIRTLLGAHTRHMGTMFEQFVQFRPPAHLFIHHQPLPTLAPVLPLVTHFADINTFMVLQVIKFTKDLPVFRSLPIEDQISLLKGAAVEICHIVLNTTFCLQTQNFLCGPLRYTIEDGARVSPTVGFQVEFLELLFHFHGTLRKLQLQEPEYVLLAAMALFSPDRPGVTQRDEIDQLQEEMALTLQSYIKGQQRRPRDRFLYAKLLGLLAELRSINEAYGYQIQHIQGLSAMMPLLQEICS

NNc1nncc2ccccc12
Potency [1]: inactive
Potency [2]: inactive
Potency [3]: 12.2 µM (active)
activation [3]: 12.7% [at 19 µM] (inactive)
viability change, negative = cytotoxic [4]: 3.22% [at 19 µM] (inactive)
activation [5]: -1.13% [at 19 µM] (inactive)
Potency [6]: inactive
activation (H2AX phosphorylation) [7]: 1% [at 31.6 µM] (inactive)
Potency [8]: inactive
outcome [9]: inactive
activity change, negative = cytotoxic [10]: 3.93% [at 15.8 µM] (inactive)
outcome [11]: inactive
outcome [12]: inactive
Potency [13]: inactive
activity change, negative = cytotoxicity [14]: -0.186% [at 15.8 µM] (inactive)
outcome [15]: inactive
Potency [16]: inactive
Potency [17]: inactive

OCCOCCOCCO
Potency [1]: inactive
Potency [2]: inactive
Potency [3]: inactive
Potency [4]: inactive
Potency [5]: inactive
Potency [6]: inactive
Potency [7]: inactive
outcome [18]: inactive
Potency [8]: inactive
activity change, positive = activation [19]: -2.92% (inactive) and 6.58% (inactive)
outcome [9]: inactive
Potency [10]: inactive
outcome [11]: inactive
outcome [12]: inactive
Potency [13]: inactive
Potency [14]: inactive
Potency [16]: inactive
Potency [17]: inactive

O=C(Oc1ccccc1)c1ccccc1
Potency [1]: inactive
Potency [2]: inactive
Potency [3]: inactive
Potency [4]: inactive
Potency [5]: inactive
Potency [6]: inactive
Potency [7]: inactive
outcome [18]: inactive
Potency [8]: inactive
activity change, positive = activation [19]: 4.89% (inactive) and 5.21% (inactive)
Potency [10]: inactive
outcome [11]: inactive
outcome [12]: inactive
Potency [13]: inactive
Potency [14]: inactive
max response [20]: -9.85% (inactive) and 1.19% (inactive)
Potency [16]: inactive
Potency [17]: inactive

CC(=O)Nc1cccc(O)c1
Potency [1]: inactive
Potency [2]: inactive
Potency [3]: inactive
Potency [4]: inactive
Potency [5]: inactive
Potency [6]: inactive
Potency [7]: inactive
outcome [18]: inactive
Potency [8]: inactive
outcome [9]: inactive
Potency [10]: inactive
outcome [11]: inactive
outcome [12]: inactive
Potency [13]: inactive
Potency [14]: inactive
outcome [15]: inactive
max response [20]: -14.2% (inactive) and 4.42% (inactive)
Potency [16]: inactive
Potency [17]: inactive

CCCCCCCCCCCCOCCO
Potency [1]: inactive
Potency [2]: inactive
Potency [3]: inactive
Potency [4]: inactive
Potency [5]: inactive
Potency [6]: inactive
Potency [7]: inactive
outcome [18]: inactive
Potency [8]: inactive
outcome [9]: inactive
Potency [10]: inactive
outcome [11]: inactive
outcome [12]: inactive
Potency [13]: inactive
Potency [14]: inactive
outcome [15]: inactive
max response [20]: -14.2% (inactive) and -3.69% (inactive)
Potency [16]: inactive
Potency [17]: inactive

Cc1cccnc1
Potency [1]: inactive
Potency [2]: inactive
Potency [3]: inactive
Potency [4]: inactive
Potency [5]: inactive
Potency [6]: inactive
Potency [7]: inactive
outcome [18]: inactive
Potency [8]: inactive
activity change, positive = activation [19]: 2.78% (inactive) and 3.63% (inactive)
outcome [9]: inactive
Potency [10]: inactive
outcome [11]: inactive
outcome [12]: inactive
Potency [13]: inactive
Potency [14]: inactive
max response [20]: -5.56% (inactive) and 0.742% (inactive)
Potency [16]: inactive
Potency [17]: inactive

CC1=CC(=O)NS(=O)(=O)O1
Potency [1]: inactive
Potency [2]: 48.7 µM (active) and inactive
Potency [3]: inactive
Potency [4]: inactive
Potency [5]: inactive
Potency [6]: inactive
Potency [7]: inactive
outcome [18]: inactive
Potency [8]: inactive
Potency [10]: inactive
outcome [11]: inactive
outcome [12]: inactive
Potency [13]: inactive
Potency [14]: inactive
outcome [15]: inactive
Potency [16]: inactive
Potency [17]: inactive

O=C(O)c1ccccc1C(c1ccc(O)cc1)c1ccc(O)cc1
Potency [1]: inactive
Potency [2]: inactive
Potency [3]: inactive
Potency [4]: inactive
Potency [5]: inactive
Potency [6]: inactive
Potency [7]: inactive
outcome [18]: inactive
Potency [8]: inactive
activity change, positive = activation [19]: 4.92% (inactive) and 4.34% (inactive)
Potency [10]: inactive
outcome [11]: inactive
outcome [12]: inactive
Potency [13]: inactive
Potency [14]: inactive
outcome [15]: inactive
max response [20]: 2.57% (inactive) and 12.8% (inactive)
Potency [16]: inactive
Potency [17]: inactive

O=C=NCCCCCCN=C=O
Potency [1]: inactive
Potency [2]: 23.8 µM (active) and inactive
Potency [3]: inactive
Potency [4]: inactive
Potency [5]: inactive
Potency [6]: inactive
Potency [7]: inactive
outcome [18]: inactive
Potency [8]: inactive
outcome [9]: inactive
Potency [10]: inactive
outcome [11]: inactive
outcome [12]: inactive
Potency [13]: inactive
Potency [14]: inactive
outcome [15]: inactive
max response [20]: 4.38% (inactive)
Potency [16]: inactive
Potency [17]: inactive

CCCCCC(N)=O
Potency [1]: inactive
Potency [2]: inactive
Potency [3]: inactive
Potency [4]: inactive
Potency [5]: inactive
Potency [6]: inactive
Potency [7]: inactive
outcome [18]: inactive
Potency [8]: inactive
Potency [10]: inactive
outcome [11]: inactive
outcome [12]: inactive
Potency [13]: inactive
Potency [14]: inactive
outcome [15]: inactive
max response [20]: 0.824% (inactive) and 2.09% (inactive)
Potency [16]: inactive
Potency [17]: inactive

Fc1ccc(Br)cc1
Potency [1]: inactive
Potency [2]: inactive
Potency [3]: inactive
Potency [4]: inactive
Potency [5]: 30.9 µM (active) and inactive
Potency [6]: inactive
Potency [7]: inactive
outcome [18]: inactive
Potency [8]: inactive
activity change, positive = activation [19]: -0.613% (inactive) and 3.34% (inactive)
outcome [9]: inactive
Potency [10]: inactive
outcome [11]: inactive
outcome [12]: inactive
Potency [13]: inactive
Potency [14]: inactive
outcome [15]: inactive
max response [20]: 11.6% (inactive) and 0.497% (inactive)
Potency [16]: inactive
Potency [17]: inactive

CCCCCOC(C)=O
Potency [1]: inactive
Potency [2]: 2.2 µM (active) and inactive
Potency [3]: inactive
Potency [4]: inactive
Potency [5]: inactive
Potency [6]: inactive
Potency [7]: inactive
outcome [18]: inactive
Potency [8]: inactive
outcome [9]: inactive
Potency [10]: inactive
outcome [11]: inactive
outcome [12]: inactive
Potency [13]: inactive
Potency [14]: inactive
outcome [15]: inactive
max response [20]: -23.8% (inactive) and 1.43% (inactive)
Potency [16]: inactive
Potency [17]: inactive

CCC(O)OCCCOC (stereo not given)
Potency [1]: inactive
Potency [2]: inactive
Potency [3]: inactive
Potency [4]: inactive
Potency [5]: inactive
Potency [6]: inactive
outcome [18]: inactive
Potency [8]: inactive
activity change, positive = activation [19]: 1.37% (inactive) and 8.84% (inactive)
Potency [10]: inactive
outcome [11]: inactive
outcome [12]: inactive
Potency [13]: inactive
Potency [14]: inactive
max response [20]: 1.35% (inactive) and 16.2% (inactive)
Potency [16]: inactive
Potency [17]: inactive
